High-throughput results: PubChem BioAssay, National Center for Advancing Translational Sciences (NCATS)
Hits are enriched below; roughly 1.7% of the tested compounds scored in any of these assays.
GLP1R ag = agonists of human GLP-1 receptor; P43220; HEK293 GLP-1R CRE-luciferase, luminescence, 4-6 h; cells express a hypersensitive GLP-1R form; Potency, µM (top dose mostly 45.6 µM), hits mostly activators; 0.007% of 380,000 active; AID 624172
Target sequence (P43220 whole entry, looked up): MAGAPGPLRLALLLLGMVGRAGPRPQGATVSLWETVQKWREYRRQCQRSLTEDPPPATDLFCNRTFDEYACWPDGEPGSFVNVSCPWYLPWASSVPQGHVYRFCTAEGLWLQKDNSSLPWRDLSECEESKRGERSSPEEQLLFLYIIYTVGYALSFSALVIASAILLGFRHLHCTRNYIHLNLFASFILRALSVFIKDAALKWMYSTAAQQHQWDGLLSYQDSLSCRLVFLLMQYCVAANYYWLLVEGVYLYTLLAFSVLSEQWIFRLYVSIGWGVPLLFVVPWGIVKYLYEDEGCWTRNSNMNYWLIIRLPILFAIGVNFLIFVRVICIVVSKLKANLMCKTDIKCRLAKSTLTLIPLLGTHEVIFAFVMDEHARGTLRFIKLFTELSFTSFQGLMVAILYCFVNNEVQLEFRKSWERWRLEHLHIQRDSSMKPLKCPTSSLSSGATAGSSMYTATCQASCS
GLP-1R inv ag = GLP-1 receptor (human) inverse agonism; AID 624417; HEK293 GLP-1R CRE-luciferase, luminescence, 24 h; GLP-1R form is constitutively active; Potency, µM (doses to about 38.3 µM), most hits filed as inhibitors; 1.6% of 410,000 active; P43220; also: nearly all actives have a fitted effect of over 55% in size
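GLP-1R inverse agonism mode: basal reporter luminescence in engineered HEK293 cells measured after one day of compound exposure at 37 deg C, with a 12 min room-temperature detection step.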
HEK293 tox = cytotoxic in the GLP-1 receptor inverse agonist counter-screen; Potency, µM (titrated, usually from 38.3 µM), most hits filed as inhibitors; HEK293 cAMP-luciferase reporter cells, luminescence, 24 h; AID 624418; 0.13% of 410,000 active;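 also: loss of luciferase light is scored as toxicity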
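Here, cytotoxicity is scored as loss of luminescence. The MLSMR collection was tested on cells seeded in medium containing 10% Nu serum, with a 24 hr compound exposure preceded by 12 hours of culture.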
Each line names hits and unclear results; the compound was inactive in the other large screens. Calls follow the shape of the dose curve; as a rule, active = well fitted curve in the direction sought with a large enough effect; inconclusive = small, poorly fitted or top-dose-only effect, or another doubt; inactive = no such curve, though single readings can be large; an effect the other way counts as inactive or inconclusive.

O=C(OC1CCCCC1)c1ccc(NC(=O)C2CCCCC2)cc1	GLP-1R inv ag 2.5µM
CCOC(=O)C1CCCCN1Cc1cccc(Oc2ccccc2)c1 (stereo not given)	GLP-1R inv ag inconclusive
CC(C(=O)NCc1ccc(Cl)cc1)n1ccc2cc(S(=O)(=O)N3CCCCCC3)ccc21 (stereo not given)	GLP-1R inv ag inconclusive (no result: GLP1R ag)
Cc1ccc(-n2nc3c(=O)n(CCCC(=O)NC(C)c4ccccc4)nc(C)c3c2C)cc1 (stereo not given)	none (no result: GLP1R ag)
c1ccc2nc(-c3nc4ccccc4[nH]3)ccc2c1	GLP-1R inv ag 10µM
CC(=O)c1cn(CC(=O)NCc2ccc3c(c2)OCO3)c2ccccc12	none
O=C(Nc1cccc(Cl)c1)OCCOC(=O)Nc1cccc(Cl)c1	GLP-1R inv ag 10µM, HEK293 tox inconclusive
Cc1ccccc1NC(NC(=O)c1cccs1)C(Cl)(Cl)Cl (stereo not given)	GLP-1R inv ag 7.9µM
COc1ccc(-c2csc3ncnc(Oc4cccc5ccc(C)nc45)c23)cc1	GLP-1R inv ag 10µM
CCOC(=O)c1c(C)sc(-c2c(-c3ccc(OC)c(F)c3)[nH]c3c2c(=O)[nH]c(=O)n3C)c1O	none (no result: GLP1R ag)
O=C(NC(=O)N1CCCc2ccccc21)c1ccccc1	none
CC1CCN(S(=O)(=O)N2CCC(C(=O)NCc3ccccc3Cl)CC2)CC1	none (no result: GLP1R ag)
Cc1cc(NC(=O)NC(=O)c2ccccc2NC(=O)C(C)N)ccc1Oc1ncc(Br)cn1 (stereo not given)	GLP-1R inv ag inconclusive, HEK293 tox inconclusive
COc1ccc(NC(=O)c2ccc(COCC(F)(F)F)cc2)cc1OC	none
O=c1oc2ccccc2n1Cc1ccccc1F	GLP-1R inv ag inconclusive
CC(C)c1ccc2c(c1)CCC1C(C)(CN)CCCC21C (stereo not given)	GLP-1R inv ag 5.62µM, HEK293 tox inconclusive
CCc1nc2ccccc2n1CCCCOc1ccc(C)cc1	GLP-1R inv ag 10µM (no result: GLP1R ag)
CCCCCCn1c(O)c(/C=C2\C=NN=C2c2ccccc2)sc1=S	GLP-1R inv ag inconclusive, HEK293 tox 11µM
Cc1onc(-c2ccccc2Cl)c1C(=O)Nc1cccc(S(=O)(=O)NC2=NCCC2)c1	none
CCN(C(=O)COC(=O)CCC(=O)c1ccc(C)cc1)c1c(N)n(Cc2ccccc2)c(=O)[nH]c1=O	none
COCC(=O)N1CCC(Oc2ccc(C(=O)NCc3cc(C(C)C)no3)cc2)CC1	none
CCCCN(C(=O)c1cc(S(=O)(=O)N2CCCCCC2)ccc1OC)c1c(N)n(CCC)c(=O)[nH]c1=O	none
O=C(CCN1C(=O)/C(=C/c2ccccc2Cl)SC1=S)N1CCCC1	none
CCN(Cc1ccc(C#CCCO)cc1)CC1CCCN(CCc2cccc(F)c2)C1 (stereo not given)	GLP-1R inv ag 10µM
c1ccc(OCCOCCN2CCN(C(c3ccccc3)c3ccccc3)CC2)cc1	GLP-1R inv ag 7.1µM, HEK293 tox inconclusive
CCOc1ccccc1N(CC(=O)NCCSc1ccccc1)S(=O)(=O)c1ccccc1	GLP-1R inv ag inconclusive (no result: GLP1R ag)
CC[C@H](C)[C@H](NC(=O)[C@H](CO)NC(=O)[C@H](CC(N)=O)NC(=O)[C@H](CC(C)C)NC(=O)[C@H](Cc1ccc(O)cc1)NC(=O)[C@H](CCCCN)NC(=O)[C@H](CCCCN)NC(=O)[C@@H](NC(=O)[C@H](C)NC(=O)[C@H](CCSC)NC(=O)[C@H](CCC(N)=O)NC(=O)[C@H](CCCCN)NC(=O)[C@H](CCCNC(=N)N)NC(=O)[C@H](CC(C)C)NC(=O)[C@H](CCCNC(=N)N)NC(=O)[C@@H](NC(=O)[C@H](Cc1ccc(O)cc1)NC(=O)[C@H](CC(N)=O)NC(=O)[C@H](CC(=O)O)NC(=O)[C@@H](NC(=O)[C@H](Cc1ccccc1)NC(=O)[C@@H](NC(=O)[C@H](C)NC(=O)[C@H](CC(=O)O)NC(=O)[C@H](CO)NC(=O)[C@@H](N)Cc1c[nH]cn1)C(C)C)[C@@H](C)O)[C@@H](C)O)C(C)C)C(=O)N[C@@H](CC(C)C)C(=O)N[C@@H](CC(N)=O)C(=O)O	none (no result: GLP-1R inv ag, HEK293 tox)
C/C(CCc1ccc2c(c1)OCO2)=N\NC(=S)NC(C)C	GLP-1R inv ag inconclusive, HEK293 tox 3.2µM
COC(=O)C1=CN(c2ccc(OC)cc2)C=C(C(=O)OC)C1c1cccc(F)c1	GLP-1R inv ag inconclusive
CCOC(=O)C1CCN(S(=O)(=O)c2ccc(CN3C(=O)c4cccnc4C3=O)cc2)CC1	none
CCOc1ccc(-n2c(=S)sc3c(=O)n(-c4ccc(F)cc4)c(SCC(=O)O)nc32)cc1	none
O=C(Cn1nc(C(F)(F)F)cc1C1CC1)NCc1ccccc1F	none
CCN(CC)C(=S)SCC(=O)NC12CC3CC(CC(C3)C1)C2	GLP-1R inv ag 2.8µM
COc1ccc(CN2CCCC(CO)(Cc3ccc(F)cc3)C2)c(OC)c1OC (stereo not given)	GLP-1R inv ag inconclusive
O=C1NC[C@H](c2ccccc2)OC(=O)[C@H](Cc2ccc(F)cc2)C/C=C\C[C@H]1CC(=O)N(CCO)Cc1ccccc1	GLP-1R inv ag 5.62µM
Cn1c(CCN2CCCC2)nc2cc(NS(=O)(=O)c3ccc(Cl)cc3)ccc21	none
CCN(CC(=O)Nc1ccc(Br)cc1)C(=O)c1nc2nc(C)cc(C)n2n1	none
CCOc1cccc(CN2CCCC(N3CCc4ccccc4C3)C2)c1O (stereo not given)	none
Cc1cc(O)c(-c2cc(C(=O)Nc3ccc(S(=O)(=O)N4CCOCC4)cc3)[nH]n2)cc1C	none
Cc1ccccc1NCC(=O)N/N=C/c1c[nH]c2ccccc12	GLP-1R inv ag inconclusive
CC(C)=CCC[C@H](C)C[C@@H]1CC2=C(C(=O)OC(C)(C)O2)[C@H](c2ccc(Cl)cc2)O1	GLP-1R inv ag inconclusive
O=C(N/N=C/c1cc([N+](=O)[O-])ccc1O)c1ccc2c(c1)OCCO2	GLP-1R inv ag inconclusive, HEK293 tox 3.5µM
CC(C(O)C12CC3CC(CC(C3)C1)C2)N1CCCCC1 (stereo not given)	none
O=c1[nH]c(C2CCN(S(=O)(=O)c3cccc(C(F)(F)F)c3)CC2)nc2c1nnn2Cc1cccc(F)c1	GLP-1R inv ag 7.9µM, HEK293 tox inconclusive
CCOc1ccc(CN2CCN(Cc3cccn3-c3nccs3)CC2CCO)cc1 (stereo not given)	GLP-1R inv ag inconclusive
OCC1OC(OC2C(CO)OC(OC3C(CO)OC(O)C(O)C3O)C(O)C2O)C(O)C(O)C1O (stereo not given)	none (no result: GLP-1R inv ag, HEK293 tox)
CC1=C(C(=O)OCc2ccc3c(c2)OCO3)C(c2ccccc2OCc2ccccc2)NC(=O)N1 (stereo not given)	none
CCN(CC)c1ccc(/C=N/Nc2nc(C)cc(C)n2)cc1	GLP-1R inv ag 11µM, HEK293 tox inconclusive
COc1cccc2cc(C(=O)OCC(=O)NCc3ccc4c(c3)OCO4)c(=O)oc12	none
COc1ccc(C(=O)Nc2cc(C)on2)c(OC)c1	none
c1coc(CNc2nc(N3CCCCC3)nc3ccccc23)c1	GLP-1R inv ag inconclusive, HEK293 tox inconclusive
O=C(NC12CC3CC(CC(C3)C1)C2)c1ccccc1O	GLP-1R inv ag 5.62µM
N#Cc1ccc(S(=O)(=O)N2CCCCC2c2cc(C(=O)NCc3ccccc3)no2)cc1 (stereo not given)	none
CC1CCCC(C)N1CCCNC(=O)c1cc2c(s1)-c1ccccc1OC2 (stereo not given)	GLP-1R inv ag 2µM
CC(C)(C)OC(=O)N1CCN(C(=O)c2[nH]cnc2C(=O)N[C@@H](Cc2ccccc2)C(=O)OCc2ccccc2)CC1	none
COc1ccc(NS(=O)(=O)c2cccc(C(=O)NCC3(N4CCCCC4)CCCCC3)c2)cc1	none
COc1ccccc1CNc1ccc(CNc2ncn[nH]2)cc1	none
Cc1nnc(SCc2cc(=O)n3c(C)cccc3n2)s1	none (no result: GLP1R ag)
CC(C)(C)NCC(O)COc1ccccc1C(C)(C)C (stereo not given)	GLP-1R inv ag 7.9µM
C/C(=N\Nc1nc2ccccc2nc1C)c1ccccc1O	GLP-1R inv ag inconclusive
CCc1ccc(NC(=O)c2ccc(F)c(S(=O)(=O)NC3CCCCCC3)c2)cc1	GLP-1R inv ag inconclusive (no result: GLP1R ag)
